Data on 29 compounds can be found in PubChem BioAssay AID488857 (Sanford-Burnham Center for Chemical Genomics, 2010).

Structures are written as SMILES. About 560 (40%) of roughly 1,400 compounds were called active.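 The calls were made as follows: active = mean inhibition over duplicate tests at 10 µM above 50%; inactive = the rest.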 The set was probably picked from earlier hits. The list shows a part of the results.

This assay in a line: ASC/caspase-1 reporter retest in S. cerevisiae at one dose, specificity check for NALP1 project (AID 488857). The settings on record: S. cerevisiae ASC/Caspase-1, beta-galactosidase luminescence, 24 h; at 10 µM; active compounds read high.
As to `Cc1cc(C)c(S(=O)(=O)Nc2ccc(OCC(=O)O)cc2)c(C)c1`, the inhibition is 29.1% (inactive).

`COc1cc(OC)nc(-n2ncc(Br)c(Br)c2=O)n1`: the inhibition is 51.4% (active).

For the compound `CCOC(=O)C1C(=O)Oc2ccc3ccccc3c2C1C1CCOC1=O` (centres undefined), the inhibition was 32.4% (inactive).

For `CCn1c(N2CCN(C(=O)C34CC5CC(CC(C5)C3)C4)CC2)nc2ccccc21`, the inhibition was 54.5% (active).

Turning to `Clc1ccc2c(N/N=C/c3cccc(Br)c3)ccnc2c1`, the inhibition is 57% (active).

In the case of `O=C(Nc1cccc(-c2cn3ccccc3n2)c1)c1cccc(Cl)c1`, the inhibition is 58.9% (active).

On to `Nc1c(C(=O)NCc2ccc3c(c2)OCO3)nnn1-c1ccc(OC(F)(F)F)cc1`, for which the inhibition is 48.9% (inactive).

`CCCCCOc1ccc(Cn2ccnc2)cc1[N+](=O)[O-]`: the inhibition was 64% (active).

As to `Cc1ccc(/C(N)=N/OC(=O)c2cccs2)cc1`, the inhibition is 69.2% (active).

As to `Cn1c(N)c(C(=O)COC(=O)C2(c3ccc(Cl)cc3)CCCC2)c(=O)n(C)c1=O`, the inhibition was 26.6% (inactive).

Regarding `CCCN(Cc1nc(-c2ccc(Cl)cc2)no1)CC1CCCO1` (centres undefined), the inhibition is 54.2% (active).

As for `CCCCNC(=O)C(=O)N/N=C/c1cccc(Br)c1`, the inhibition is 37.1% (inactive).

With `CCOC(=O)c1ccc(N2C(=O)C=CC2=O)cc1`, the inhibition was 82.3% (active).

Turning to `C#CCCCCCCC#CCN(C)C`, the inhibition was 33.6% (inactive).

On to `CCOc1ccc(N=c2oc3cc(O)ccc3cc2C(=O)NCC2CCCO2)cc1` (centres undefined), for which the inhibition is 33% (inactive).

In the case of `O=C(CN1CCc2ccccc2C1)NCc1ccco1`, the inhibition was 36.3% (inactive).

For the compound `Cc1ccc(S(=O)(=O)NCC(=O)N(CC(=O)NC(C)(C)C)Cc2cccs2)cc1`, the inhibition is 34.8% (inactive).

For `CC(=O)n1cc(-c2ccncc2)c2ccccc21`, the inhibition was 52.4% (active).

For `CC(=O)N(C1=C(Cl)C(=O)c2ccccc2C1=O)C1CCCCC1`, the inhibition is 50.3% (active).

For the compound `CCC1(CC)Cc2ccccc2C(Nc2c(C)n(C)n(-c3ccccc3)c2=O)=N1`, the inhibition was 18.9% (inactive).

As to `CCCCCCCCCCCCCCCCn1cc[n+](CC(C)=O)c1`, the inhibition was 80.2% (active).

Regarding `Cc1cc(C)n(CCOc2ccc(Cl)cc2Cl)n1`, the inhibition is 56.7% (active).

For `O=C(Nc1nc2ccccc2s1)C1c2ccccc2Oc2ccccc21`, the inhibition is 39.3% (inactive).

Regarding `O=C(CCN1CCc2ccccc2C(c2ccccc2)C1)c1ccc2c(c1)OCCO2` (centres undefined), the inhibition was 24.4% (inactive).

With `Cc1ccsc1/C=N/NC(=O)c1ccco1`, the inhibition was 48.5% (inactive).

For the compound `Cn1ncc(S(=O)(=O)Cc2ccccc2)c(Cl)c1=O`, the inhibition was 39.1% (inactive).

For `Cc1ccccc1Cn1c(=N)n(CC(=O)c2ccc([N+](=O)[O-])cc2)c2ccccc21`, the inhibition was 53.6% (active).

Consider `COc1ccc(CC(C)N2CCN(Cc3ccccc3)CC2)c(OC)c1` (centres undefined), for which the inhibition is 39.7% (inactive).

As to `Nc1c2c(nc3sc4c(c13)CCCCC4)CCCCC2`, the inhibition is 69% (active).

The term inhibition denotes the drop in the measured response relative to a control, in per cent.
